# Data as given in paper PMC7862700, “An all-to-all approach to the identification of sequence-specific readers for epigenetic DNA modifications on cytosine”.
# Experiments:
# Experiment in all cases: DAPPL (digital affinity profiling via proximity ligation, sequencing); 10 mM Tris-HCl pH 7.5, 50 mM NaCl, 1 mM DTT, 4% glycerol, room temperature, 30 min; GST-TFs on glutathione beads, 16-mer random dsDNA library, 0.1% formaldehyde crosslink after washing; high values mean tight binding
# [1] = target: T1, FLI1 (Homo sapiens, UniProt Q01543 1-452); settings: protein: recombinant; tags: N-terminal GST; dsDNA, one strand shown
# T1 sequence: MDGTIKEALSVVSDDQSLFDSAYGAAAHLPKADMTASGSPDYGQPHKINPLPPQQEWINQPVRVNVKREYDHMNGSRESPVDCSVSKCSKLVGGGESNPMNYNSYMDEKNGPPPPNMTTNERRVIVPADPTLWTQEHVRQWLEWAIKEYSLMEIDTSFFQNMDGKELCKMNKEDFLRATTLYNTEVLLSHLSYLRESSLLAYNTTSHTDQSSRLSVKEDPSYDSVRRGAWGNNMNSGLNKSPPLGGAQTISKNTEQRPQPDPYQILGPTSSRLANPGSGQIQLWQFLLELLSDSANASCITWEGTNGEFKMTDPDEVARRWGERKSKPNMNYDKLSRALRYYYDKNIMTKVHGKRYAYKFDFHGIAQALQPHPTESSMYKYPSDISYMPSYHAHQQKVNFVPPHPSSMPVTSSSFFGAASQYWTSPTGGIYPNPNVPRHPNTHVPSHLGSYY
# Method in brief: (§1)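 Beads coated with glutathione captured GST-fused human transcription factors that had been expressed in yeast, and the factors were then given DNA barcodes and pooled with a tag-only sample. The pools were incubated with 200 nmole of a random double-stranded 16-mer DNA library in Tris/NaCl/DTT/glycerol buffer for 30 min at room temperature, washed, crosslinked with 0.1% formaldehyde and proximity-ligated with BsaI/T4 ligase at 37 °C for 1 h. PCR amplification and Illumina NextSeq500 sequencing came last. Binding signal is each hexamer's read frequency for a factor divided by its frequency for the tag-only sample.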
# [2] = target: T2, ELK1 (Homo sapiens, UniProt P19419 1-428); settings: protein: recombinant; tags: N-terminal GST; dsDNA, one strand shown
# T2 sequence: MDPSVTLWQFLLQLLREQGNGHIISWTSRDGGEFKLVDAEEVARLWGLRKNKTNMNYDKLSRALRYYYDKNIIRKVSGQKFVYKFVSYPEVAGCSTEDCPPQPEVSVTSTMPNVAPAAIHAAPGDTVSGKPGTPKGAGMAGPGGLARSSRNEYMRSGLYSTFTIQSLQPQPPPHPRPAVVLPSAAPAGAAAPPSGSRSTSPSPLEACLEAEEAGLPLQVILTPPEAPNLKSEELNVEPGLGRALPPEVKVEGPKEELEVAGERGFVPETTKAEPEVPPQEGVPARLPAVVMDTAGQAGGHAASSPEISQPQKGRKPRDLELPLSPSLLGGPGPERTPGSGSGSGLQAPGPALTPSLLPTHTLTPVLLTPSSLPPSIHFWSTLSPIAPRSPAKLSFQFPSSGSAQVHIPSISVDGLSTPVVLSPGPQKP
# Method in brief: as §1
# [3] = target: T3, GABPA (Homo sapiens, UniProt Q06546 1-454); settings: protein: recombinant; tags: N-terminal GST; dsDNA, one strand shown
# T3 sequence: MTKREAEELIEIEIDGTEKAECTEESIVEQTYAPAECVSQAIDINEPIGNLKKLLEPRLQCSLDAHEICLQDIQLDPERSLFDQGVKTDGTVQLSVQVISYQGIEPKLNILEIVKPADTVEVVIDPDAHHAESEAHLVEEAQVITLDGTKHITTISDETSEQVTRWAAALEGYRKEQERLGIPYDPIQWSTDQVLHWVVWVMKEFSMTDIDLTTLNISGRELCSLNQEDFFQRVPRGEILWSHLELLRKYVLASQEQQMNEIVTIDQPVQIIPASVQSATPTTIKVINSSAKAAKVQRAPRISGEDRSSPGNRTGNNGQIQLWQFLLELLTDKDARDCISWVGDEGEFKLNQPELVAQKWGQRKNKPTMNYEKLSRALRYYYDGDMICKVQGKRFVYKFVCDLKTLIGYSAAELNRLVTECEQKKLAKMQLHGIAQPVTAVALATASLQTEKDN
# Method in brief: as §1
# [4] = target: T4, ERG (Homo sapiens, UniProt P11308 1-479); settings: protein: recombinant; tags: N-terminal GST; dsDNA, one strand shown
# T4 sequence: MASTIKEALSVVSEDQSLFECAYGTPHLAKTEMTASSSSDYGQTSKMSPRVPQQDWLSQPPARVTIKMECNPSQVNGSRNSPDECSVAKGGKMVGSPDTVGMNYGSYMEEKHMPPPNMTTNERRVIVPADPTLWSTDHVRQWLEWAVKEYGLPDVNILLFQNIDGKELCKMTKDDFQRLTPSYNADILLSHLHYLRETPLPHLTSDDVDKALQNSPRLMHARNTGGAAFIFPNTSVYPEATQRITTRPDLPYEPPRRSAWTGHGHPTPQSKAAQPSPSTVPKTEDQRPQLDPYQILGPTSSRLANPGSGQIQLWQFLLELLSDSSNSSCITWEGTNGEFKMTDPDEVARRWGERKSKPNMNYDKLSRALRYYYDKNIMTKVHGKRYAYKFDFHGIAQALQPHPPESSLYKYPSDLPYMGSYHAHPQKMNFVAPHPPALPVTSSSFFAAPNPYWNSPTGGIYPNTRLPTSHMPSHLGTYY
# Method in brief: as §1
# [5] = target: ELF1 (Homo sapiens, UniProt P32519 1-619); settings: protein: recombinant; tags: N-terminal GST; dsDNA, one strand shown
# Chain of ELF1 (P32519 whole entry): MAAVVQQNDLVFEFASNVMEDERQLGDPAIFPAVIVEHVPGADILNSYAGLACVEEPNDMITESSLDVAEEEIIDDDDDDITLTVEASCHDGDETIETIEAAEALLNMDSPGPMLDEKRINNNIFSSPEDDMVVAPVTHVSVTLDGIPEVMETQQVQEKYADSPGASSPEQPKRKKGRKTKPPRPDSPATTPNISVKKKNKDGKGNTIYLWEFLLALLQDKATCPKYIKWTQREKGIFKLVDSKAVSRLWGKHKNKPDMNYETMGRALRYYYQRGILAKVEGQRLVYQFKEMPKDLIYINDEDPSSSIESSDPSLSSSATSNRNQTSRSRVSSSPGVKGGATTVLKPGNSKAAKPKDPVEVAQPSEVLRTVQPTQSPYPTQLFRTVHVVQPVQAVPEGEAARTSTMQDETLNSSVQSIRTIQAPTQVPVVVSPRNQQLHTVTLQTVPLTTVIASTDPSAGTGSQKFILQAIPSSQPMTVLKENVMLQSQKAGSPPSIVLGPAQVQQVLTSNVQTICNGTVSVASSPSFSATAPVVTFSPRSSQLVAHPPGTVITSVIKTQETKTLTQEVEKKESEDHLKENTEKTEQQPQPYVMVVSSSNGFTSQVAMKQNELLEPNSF
# Method in brief: as §1
# [6] = target: T5, EHF (Homo sapiens, UniProt Q9NZC4 1-300); settings: protein: recombinant; tags: N-terminal GST; dsDNA, one strand shown
# T5 sequence: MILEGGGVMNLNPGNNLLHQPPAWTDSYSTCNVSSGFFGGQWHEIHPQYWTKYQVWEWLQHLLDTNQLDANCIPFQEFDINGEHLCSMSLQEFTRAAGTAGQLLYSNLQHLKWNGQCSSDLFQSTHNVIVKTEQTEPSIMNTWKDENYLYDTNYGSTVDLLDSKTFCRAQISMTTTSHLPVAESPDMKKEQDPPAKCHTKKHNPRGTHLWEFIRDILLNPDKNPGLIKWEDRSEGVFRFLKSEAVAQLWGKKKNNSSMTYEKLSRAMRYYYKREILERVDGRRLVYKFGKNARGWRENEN
# Method in brief: as §1
# [7] = target: SPI1 (Homo sapiens, UniProt P17947 1-270); settings: protein: recombinant; tags: N-terminal GST; dsDNA, one strand shown
# Method in brief: as §1
# [8] = target: SPIB (Homo sapiens, UniProt Q01892 1-262); settings: protein: recombinant; tags: N-terminal GST; dsDNA, one strand shown
# Chain of SPIB (Q01892 whole entry): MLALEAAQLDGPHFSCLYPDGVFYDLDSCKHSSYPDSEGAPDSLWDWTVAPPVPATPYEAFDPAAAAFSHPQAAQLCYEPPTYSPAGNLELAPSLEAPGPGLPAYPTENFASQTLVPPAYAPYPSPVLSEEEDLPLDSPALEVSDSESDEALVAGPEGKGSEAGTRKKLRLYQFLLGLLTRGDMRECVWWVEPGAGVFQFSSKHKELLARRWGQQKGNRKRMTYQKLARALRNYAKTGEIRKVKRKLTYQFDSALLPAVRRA
# Method in brief: as §1
# [9] = target: T6, ELK3 (Homo sapiens, UniProt P41970 1-407); settings: protein: recombinant; tags: N-terminal GST; dsDNA, one strand shown
# T6 sequence: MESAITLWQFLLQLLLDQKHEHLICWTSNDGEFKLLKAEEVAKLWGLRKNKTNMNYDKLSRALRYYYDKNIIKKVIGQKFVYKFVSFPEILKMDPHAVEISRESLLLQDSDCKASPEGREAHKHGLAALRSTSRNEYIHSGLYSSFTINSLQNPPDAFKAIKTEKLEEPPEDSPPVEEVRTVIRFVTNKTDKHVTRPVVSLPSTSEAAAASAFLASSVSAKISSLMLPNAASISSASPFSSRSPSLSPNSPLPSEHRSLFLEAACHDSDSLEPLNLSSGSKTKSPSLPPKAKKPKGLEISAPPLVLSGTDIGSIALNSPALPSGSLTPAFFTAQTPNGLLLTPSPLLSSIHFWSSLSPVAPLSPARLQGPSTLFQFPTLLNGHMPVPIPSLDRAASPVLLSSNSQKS
# Method in brief: as §1
# [10] = target: T7, FEV (Homo sapiens, UniProt Q99581 1-238); settings: protein: recombinant; tags: N-terminal GST; dsDNA, one strand shown
# T7 sequence: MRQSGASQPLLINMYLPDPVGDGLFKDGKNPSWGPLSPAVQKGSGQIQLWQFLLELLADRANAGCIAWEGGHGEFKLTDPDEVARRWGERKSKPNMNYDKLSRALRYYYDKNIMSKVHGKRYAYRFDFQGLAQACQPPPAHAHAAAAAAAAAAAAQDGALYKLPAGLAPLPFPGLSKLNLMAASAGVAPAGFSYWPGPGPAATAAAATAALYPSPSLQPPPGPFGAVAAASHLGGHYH
# Method in brief: as §1
# [11] = target: ETV5 (Homo sapiens, UniProt P41161 1-510); settings: protein: recombinant; tags: N-terminal GST; dsDNA, one strand shown
# Chain of ETV5 (P41161 whole entry): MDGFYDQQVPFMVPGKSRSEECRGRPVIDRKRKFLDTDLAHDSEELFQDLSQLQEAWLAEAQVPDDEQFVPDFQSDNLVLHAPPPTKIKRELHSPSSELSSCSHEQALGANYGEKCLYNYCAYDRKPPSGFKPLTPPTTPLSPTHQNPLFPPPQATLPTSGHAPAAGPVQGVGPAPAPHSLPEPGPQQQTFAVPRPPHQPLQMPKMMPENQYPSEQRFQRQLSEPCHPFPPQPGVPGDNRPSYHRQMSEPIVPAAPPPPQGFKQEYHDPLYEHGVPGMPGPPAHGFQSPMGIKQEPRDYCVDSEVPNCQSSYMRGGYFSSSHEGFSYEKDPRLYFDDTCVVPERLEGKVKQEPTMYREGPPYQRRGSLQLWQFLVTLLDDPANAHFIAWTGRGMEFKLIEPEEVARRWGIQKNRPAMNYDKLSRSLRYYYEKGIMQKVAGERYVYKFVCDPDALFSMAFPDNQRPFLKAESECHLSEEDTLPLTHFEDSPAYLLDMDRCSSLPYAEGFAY
# Method in brief: as §1
# [12] = target: HSF1 (Homo sapiens, UniProt Q00613 1-529); settings: protein: recombinant; tags: N-terminal GST; chain copies: 3; dsDNA, one strand shown
# Chain of HSF1 (Q00613 whole entry): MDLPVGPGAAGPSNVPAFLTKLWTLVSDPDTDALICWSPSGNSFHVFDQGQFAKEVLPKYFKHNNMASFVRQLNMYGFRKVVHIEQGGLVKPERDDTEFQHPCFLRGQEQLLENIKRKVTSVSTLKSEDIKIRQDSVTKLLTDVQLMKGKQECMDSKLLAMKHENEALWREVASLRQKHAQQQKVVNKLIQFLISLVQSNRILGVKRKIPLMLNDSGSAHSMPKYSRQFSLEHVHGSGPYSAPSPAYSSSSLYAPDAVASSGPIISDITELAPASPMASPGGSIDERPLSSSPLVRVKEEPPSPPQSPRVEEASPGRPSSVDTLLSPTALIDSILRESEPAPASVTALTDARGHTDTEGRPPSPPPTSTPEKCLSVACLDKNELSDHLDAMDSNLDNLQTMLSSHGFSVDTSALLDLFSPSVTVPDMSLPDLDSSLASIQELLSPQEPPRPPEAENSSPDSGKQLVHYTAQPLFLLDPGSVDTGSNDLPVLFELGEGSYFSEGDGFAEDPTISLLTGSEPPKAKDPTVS
# Method in brief: as §1
# [13] = target: T8, SPIC (Homo sapiens, UniProt Q8N5J4 1-248); settings: protein: recombinant; tags: N-terminal GST; dsDNA, one strand shown
# T8 sequence: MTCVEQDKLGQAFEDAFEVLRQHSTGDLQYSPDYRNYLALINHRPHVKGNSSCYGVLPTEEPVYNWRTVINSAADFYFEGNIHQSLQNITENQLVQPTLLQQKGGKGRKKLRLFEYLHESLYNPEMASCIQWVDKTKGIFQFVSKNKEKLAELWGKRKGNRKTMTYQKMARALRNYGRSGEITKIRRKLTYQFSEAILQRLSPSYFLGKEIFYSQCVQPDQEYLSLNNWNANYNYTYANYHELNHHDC
# Method in brief: as §1
# [14] = target: ELF4 (Homo sapiens, UniProt Q99607 1-663); settings: protein: recombinant; tags: N-terminal GST; dsDNA, one strand shown
# Chain of ELF4 (Q99607 whole entry): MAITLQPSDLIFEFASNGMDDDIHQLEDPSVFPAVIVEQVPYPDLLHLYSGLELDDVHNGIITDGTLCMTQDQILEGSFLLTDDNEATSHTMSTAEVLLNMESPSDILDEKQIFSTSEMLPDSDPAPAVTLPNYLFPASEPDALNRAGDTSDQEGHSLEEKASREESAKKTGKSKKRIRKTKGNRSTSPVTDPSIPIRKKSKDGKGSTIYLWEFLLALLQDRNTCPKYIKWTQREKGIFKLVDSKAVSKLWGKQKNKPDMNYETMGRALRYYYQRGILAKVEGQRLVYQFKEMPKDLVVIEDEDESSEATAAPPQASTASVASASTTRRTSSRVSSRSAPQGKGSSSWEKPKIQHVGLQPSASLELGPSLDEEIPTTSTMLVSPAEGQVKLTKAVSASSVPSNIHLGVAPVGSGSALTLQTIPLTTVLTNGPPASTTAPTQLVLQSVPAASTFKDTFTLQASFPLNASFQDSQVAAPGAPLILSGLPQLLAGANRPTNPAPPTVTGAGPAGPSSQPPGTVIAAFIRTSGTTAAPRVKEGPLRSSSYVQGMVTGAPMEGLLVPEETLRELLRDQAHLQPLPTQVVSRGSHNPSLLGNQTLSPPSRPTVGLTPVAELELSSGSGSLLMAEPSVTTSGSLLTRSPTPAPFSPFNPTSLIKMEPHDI
# Method in brief: as §1
# [15] = target: T9, ELK4 (Homo sapiens, UniProt P28324-2 1-405); settings: protein: recombinant; tags: N-terminal GST; dsDNA, one strand shown
# T9 sequence: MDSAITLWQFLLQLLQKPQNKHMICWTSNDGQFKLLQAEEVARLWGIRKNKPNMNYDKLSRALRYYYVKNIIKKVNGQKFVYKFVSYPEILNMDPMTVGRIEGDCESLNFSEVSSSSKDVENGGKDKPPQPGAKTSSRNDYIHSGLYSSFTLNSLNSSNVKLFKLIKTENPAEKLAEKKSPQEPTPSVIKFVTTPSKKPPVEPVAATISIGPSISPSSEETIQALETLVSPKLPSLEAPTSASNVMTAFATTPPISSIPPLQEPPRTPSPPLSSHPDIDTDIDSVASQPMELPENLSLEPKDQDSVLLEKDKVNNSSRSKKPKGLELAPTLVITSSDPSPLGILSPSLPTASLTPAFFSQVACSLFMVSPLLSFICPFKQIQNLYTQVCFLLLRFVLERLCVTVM
# Method in brief: as §1
# [16] = target: T10, ETV2 (Homo sapiens, UniProt O00321 1-342); settings: protein: recombinant; tags: N-terminal GST; dsDNA, one strand shown
# T10 sequence: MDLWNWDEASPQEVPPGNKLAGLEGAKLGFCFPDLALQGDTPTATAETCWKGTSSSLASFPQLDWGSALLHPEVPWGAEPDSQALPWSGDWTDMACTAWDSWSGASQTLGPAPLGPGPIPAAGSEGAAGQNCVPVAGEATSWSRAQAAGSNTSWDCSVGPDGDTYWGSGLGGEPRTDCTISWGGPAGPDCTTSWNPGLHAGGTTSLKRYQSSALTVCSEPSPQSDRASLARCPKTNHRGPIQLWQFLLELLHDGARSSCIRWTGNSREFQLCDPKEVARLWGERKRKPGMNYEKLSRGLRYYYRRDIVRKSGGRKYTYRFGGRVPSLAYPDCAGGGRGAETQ
# Method in brief: as §1
# [17] = target: T11, ELF3 (Homo sapiens, UniProt P78545 1-371); settings: protein: recombinant; tags: N-terminal GST; dsDNA, one strand shown
# T11 sequence: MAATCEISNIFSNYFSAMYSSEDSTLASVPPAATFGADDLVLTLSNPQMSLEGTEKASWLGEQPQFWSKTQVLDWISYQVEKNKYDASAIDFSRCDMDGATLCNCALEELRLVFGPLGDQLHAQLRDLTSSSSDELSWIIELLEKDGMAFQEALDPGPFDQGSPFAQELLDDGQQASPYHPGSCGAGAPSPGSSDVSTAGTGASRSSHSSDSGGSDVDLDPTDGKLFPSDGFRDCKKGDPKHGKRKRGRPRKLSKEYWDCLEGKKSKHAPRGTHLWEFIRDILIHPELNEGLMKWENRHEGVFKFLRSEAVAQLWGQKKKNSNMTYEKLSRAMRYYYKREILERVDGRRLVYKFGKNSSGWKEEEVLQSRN
# Method in brief: as §1
# [18] = target: CRX (Homo sapiens, UniProt O43186 1-299); settings: protein: recombinant; tags: N-terminal GST; dsDNA, one strand shown
# Chain of CRX (O43186 whole entry): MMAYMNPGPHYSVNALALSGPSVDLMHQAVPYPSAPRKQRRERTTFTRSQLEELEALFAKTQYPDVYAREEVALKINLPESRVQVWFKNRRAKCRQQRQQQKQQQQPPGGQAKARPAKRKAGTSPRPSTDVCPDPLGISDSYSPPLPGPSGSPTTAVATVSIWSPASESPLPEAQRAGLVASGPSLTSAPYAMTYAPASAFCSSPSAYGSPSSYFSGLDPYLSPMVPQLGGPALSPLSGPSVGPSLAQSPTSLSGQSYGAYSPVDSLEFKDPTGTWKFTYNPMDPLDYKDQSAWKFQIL
# Method in brief: as §1
# [19] = target: ETV1 (Homo sapiens, UniProt P50549 1-477); settings: protein: recombinant; tags: N-terminal GST; dsDNA, one strand shown
# Chain of ETV1 (P50549 whole entry): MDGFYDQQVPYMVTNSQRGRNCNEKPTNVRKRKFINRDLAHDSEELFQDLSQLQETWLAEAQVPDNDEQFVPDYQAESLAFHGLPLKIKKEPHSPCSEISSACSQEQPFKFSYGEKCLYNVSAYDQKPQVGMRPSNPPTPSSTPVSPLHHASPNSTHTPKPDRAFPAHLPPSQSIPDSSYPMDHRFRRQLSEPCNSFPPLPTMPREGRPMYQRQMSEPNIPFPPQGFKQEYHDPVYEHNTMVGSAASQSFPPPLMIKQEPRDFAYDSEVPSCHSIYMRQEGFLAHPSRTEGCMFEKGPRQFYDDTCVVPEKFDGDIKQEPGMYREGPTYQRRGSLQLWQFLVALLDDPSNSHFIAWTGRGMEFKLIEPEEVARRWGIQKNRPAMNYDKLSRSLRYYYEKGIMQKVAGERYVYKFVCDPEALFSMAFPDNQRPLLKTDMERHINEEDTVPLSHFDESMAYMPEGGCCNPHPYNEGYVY
# Method in brief: as §1
sequence,measurement,setting,value
TCAACC,binding signal,[1],"1.23 fold enrichment (6-mer frequency, TF over GST control)"
same,binding signal,[2],"1.24 fold enrichment (6-mer frequency, TF over GST control)"
same,binding signal,[3],"1.22 fold enrichment (6-mer frequency, TF over GST control)"
same,binding signal,[4],"1.14 fold enrichment (6-mer frequency, TF over GST control)"
same,binding signal,[5],"1.16 fold enrichment (6-mer frequency, TF over GST control)"
same,binding signal,[6],"1.15 fold enrichment (6-mer frequency, TF over GST control)"
same,binding signal,[7],"1.16 fold enrichment (6-mer frequency, TF over GST control)"
same,binding signal,[8],"1.17 fold enrichment (6-mer frequency, TF over GST control)"
same,binding signal,[9],"1.32 fold enrichment (6-mer frequency, TF over GST control)"
same,binding signal,[10],"1.19 fold enrichment (6-mer frequency, TF over GST control)"
same,binding signal,[11],"1.22 fold enrichment (6-mer frequency, TF over GST control)"
same,binding signal,[12],"1.03 fold enrichment (6-mer frequency, TF over GST control)"
same,binding signal,[13],"1.07 fold enrichment (6-mer frequency, TF over GST control)"
same,binding signal,[14],"1.19 fold enrichment (6-mer frequency, TF over GST control)"
same,binding signal,[15],"1.16 fold enrichment (6-mer frequency, TF over GST control)"
same,binding signal,[16],"1.3 fold enrichment (6-mer frequency, TF over GST control)"
same,binding signal,[17],"1.16 fold enrichment (6-mer frequency, TF over GST control)"
same,binding signal,[18],"1.09 fold enrichment (6-mer frequency, TF over GST control)"
same,binding signal,[19],"1.23 fold enrichment (6-mer frequency, TF over GST control)"
